Wnt bcat act = Wnt/beta-catenin pathway activators, primary screen, cell-based, plate reader, single point; Wnt/beta-catenin reporter cell assay, activator; activation, % at 9.35 µM; hit rate 1.2% among 300,000; AID 743398, 2014; in the data active = activation above about 30%, passing the limit was not always enough; inconclusive = no clear call, values can overlap the other calls;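 also: 0% = neutral control wells and 100% = positive control wells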
esBAF inh = Bmi1 luciferase reporter increase in mESCs, primary screen, esBAF inhibitor project, mouse ES cells, Bmi1 luciferase knock-in, single point | 24 h; 100% = twice the neutral-well signal | reporter increase, % at 12.5 µM | hit rate 2% among 350,000 | AID 602393, 2012; in the data active = activation above about 40%; inconclusive = no clear call, values can overlap the other calls;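 also: 0% = median of the plate's neutral control wells and 100% = double that signal; a rise in the Bmi1 reporter signal indicates esBAF inhibition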
MITF act = activators of MITF-driven TRPM1 promoter reporter, primary screen, cell-based, SK-MEL-5, luciferase, single point. SK-MEL-5 TRPM1-promoter luciferase, 24 h; % of positive control, neutral wells = 0. activation, % at 12.5 µM. hit rate 0.75% among 300,000;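 active = mean activation of at least 80% with every replicate also reaching 80%; inconclusive = mean reaches 80% but some replicate falls short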;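 also: 0% = neutral control wells and 100% = parthenolide positive control wells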
Statin myotox sup = suppressors of statin myotoxicity in C2C12 myotubes, primary screen, cell-based, single point, plate reader; C2C12 myotubes + simvastatin, ATP luminescence, 48 h; scaled: DMSO 0, geranylgeraniol control 100; rescue of ATP level, % at 7.49 µM; hit rate 0.78% among 330,000;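 active = mean ATP rescue above about 67%, or every replicate alone reaching that limit, limit read from the data, passing the limit was not always enough; inconclusive = no clear call, values can overlap the other calls; inactive = mean under the limit and some replicate under it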;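 also: myotubes were challenged with 10 µM simvastatin during compound exposure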
* hit, by the source's call; ? = inconclusive; / = not tested or not shown. An excerpt weighted towards active compounds, which were near 3% of everything screened.

SMILES	Wnt bcat act	esBAF inh	MITF act	Statin myotox sup
Cc1ccc(S(=O)(=O)Nc2ccc3c(c2)CC(=O)N([C@@H](C)CO)C[C@@H](C)[C@H](CN(C)C(=O)NC(C)C)O3)cc1	/	5	/	20
O=[N+]([O-])c1ccc(NCc2ccc(Cl)cc2)nc1	0	/	/	/
c1ccc(-c2nc(-c3cccnc3)cs2)cc1	11	52*	35	-4
CCCc1cc2c(=O)c(-c3ccccn3)coc2cc1OC	53*	100*	116*	-5
O=C(Nc1ccc(N2CCCC2)c(Cl)c1)c1ccc2c(c1)OCCO2	/	/	15	/
COc1ccc(OC)c2sc(N3CCc4ccccc4C3)nc12	7	/	33	/
CCCC(=O)Nc1sc2c(c1C#N)CCCCC2	2	85*	51	3
Cc1cccc(NC(=O)Nc2cccc(C)n2)n1	/	13	42	6
CC(=O)Nc1ccc(NC(=O)COC(=O)c2c(C)nn(-c3ccccc3)c2C)cc1	-1	/	0	/
C[C@H](CO)N1C[C@H](C)[C@H](CN(C)C)Oc2c(NC(=O)c3ccncc3)cccc2C1=O	/	1	/	-5
COc1ccc(N=Cc2c(O)c3ccccc3n2C(C)=O)cc1	30*	27	28	5
Nc1nc(N2CCN(C(=O)c3ccco3)CC2)nc2ccc(Br)cc12	/	/	105*	/
CCNC(=O)[C@@H]1[C@@H](CO)[C@@H]2Cn3c(ccc(-c4ccccc4F)c3=O)[C@@H]2N1CC	/	-5	/	10
CN1C(=O)c2cccc3c(S(N)(=O)=O)ccc1c23	0	-3	/	-12
Cc1cccc(NC(=O)NC(=O)c2ccccc2)n1	37*	/	43	/
CC(C)(C)C(=O)N/C(N)=N/c1nc2ccccc2o1	65*	15	?	-5
COCCn1c(C)cc(C(=O)CSc2ccc3ccccc3n2)c1C	/	8	87*	19
Cc1ccc(CNC(=O)Nc2ccccc2)cc1	21	46*	?	9
CCCNC(=O)Nc1ccc2c(c1)C(=O)N(C)C[C@H](OC)[C@@H](C)CN(Cc1ccccc1)[C@H](C)CO2	/	1	/	5
CCCNC(=O)C[C@H]1CC[C@H]2[C@@H](COc3ccc(NC(=O)c4ccccc4)cc3C(=O)N2C)O1	/	1	/	-15
O=C(/C=C/c1ccc([N+](=O)[O-])cc1)Nc1cccnc1	38*	23	8	1
Cn1nc(C(F)(F)F)cc1-c1ccc(S(N)(=O)=O)s1	23	52*	72	-3
CCc1cc2cc(C(=O)Nc3ccccc3F)sc2s1	-1	18	52	/
C(=C\c1nc(-c2ccncc2)no1)/c1ccccc1	40*	20	70	-3
COc1ccc(C(C)=O)cc1OCc1ccccc1	0	0	/	14
SMILES	Wnt bcat act	esBAF inh	MITF act	Statin myotox sup
COc1ccc(NC(=O)N2CCc3ccccc3C2)c(OC)c1	11	54*	17	-1
O=C(CN1CCOCC1)NCC[C@H]1CC[C@@H](NC(=O)Nc2ccc(C(F)(F)F)cc2)[C@H](CO)O1	/	-2	/	13
C[C@H]1CCCCO[C@H](CN(C)C(=O)CCC(F)(F)F)[C@@H](C)CN([C@@H](C)CO)C(=O)c2cc(NS(C)(=O)=O)ccc2O1	/	-1	/	-14
CN1CCN(c2ccc(NC(=O)c3ccc(Br)o3)cc2)CC1	17	5	34	8
COC(=O)C[C@@H]1CC[C@H]2[C@@H](COc3ccc(NC(=O)c4cccc(OC)c4)cc3C(=O)N2C)O1	/	4	/	-4
CCCCCC(=O)Nc1nc2ccccc2[nH]1	53*	?	/	-9
O=[N+]([O-])c1ccccc1C=NN1CCCCCC1	8	47*	19	2
O=C(CCNC(=O)c1ccccc1Cl)Nc1nc(-c2ccc(F)cc2)cs1	-2	/	-4	/
C[C@H]1CN([C@@H](C)CO)C(=O)c2cccc(NC(=O)C3CC3)c2O[C@H]1CN(C)S(=O)(=O)c1cn(C)cn1	/	-1	/	14
OCC1CCCN(C(=S)Nc2ccc(Oc3ccccc3)cc2)C1 (stereo unspecified)	9	82*	53	-10
CCCN(C)C[C@H]1Oc2cc(C3=CCCCC3)ccc2S(=O)(=O)N([C@@H](C)CO)C[C@H]1C	/	-6	/	-85
C[C@H](CO)N1C[C@H](C)[C@H](CN(C)C(=O)c2ccccc2)OCCCC[C@H](C)Oc2ccc(NC(=O)c3ccncc3)cc2C1=O	/	11	/	23
COc1ccc(C(=O)/C=C/c2ccccc2OC)c(OC(=O)c2ccc([N+](=O)[O-])cc2)c1	38*	/	13	/
CC(C)C#Cc1ccc2c(c1)O[C@@H](CN(C)C(=O)c1cccc(F)c1)[C@H](C)CN([C@H](C)CO)S2(=O)=O	/	4	/	-37
N#Cc1ccccc1NC(=O)c1ccc(-c2ccccc2Cl)o1	-3	50*	?	/
O=C(CCCOc1ccc(Cl)cc1)N1CCCCC1	7	17	49	-14
Cc1ccc(-n2[nH]c(C)c(/C=C3/C=Nc4ccccc43)c2=O)cc1C	-2	54*	8	-6
CCCOc1ccc2c3c(c(=O)oc2c1)CCCC3	/	48*	32	-22
COC(=O)c1cc(Br)c(=O)n(CCN2CCOCC2)c1	1	-4	-9	104*
CN(C)c1ccc(/C=C/C(=O)c2ccccc2)cc1[N+](=O)[O-]	34*	62*	33	-16
CCS(=O)(=O)N[C@H]1CC[C@H](CC(=O)NCc2ccc(F)cc2)O[C@H]1CO	/	2	/	5
Cn1c(-c2ccc(C(C)(C)C)cc2)n[nH]c1=S	/	50*	14	1
CCCSc1nc2cc(S(=O)(=O)N3CCOCC3)ccc2n1CC	-2	/	4	/
CSc1nnc(-c2ccc(Cl)cc2Cl)o1	/	51*	51	9
C[C@@H](NC(=O)C[C@H]1C=C[C@H](NC(=O)Nc2ccc3c(c2)OCO3)[C@H](CO)O1)c1ccccc1	/	12	/	-7
SMILES	Wnt bcat act	esBAF inh	MITF act	Statin myotox sup
CCSc1nnc(-c2ccc(Cl)cc2Cl)o1	/	30	63	-9
C[C@H](C(=O)N(C)C[C@@H]1OCc2ccccc2-c2ccccc2C(=O)N([C@H](C)CO)C[C@@H]1C)c1ccccc1	/	3	/	-13
CC[n+]1c(/C=C/c2cc([N+](=O)[O-])ccc2O)ccc2ccccc21	-2	43*	/	-19
O=C(Cc1cccs1)N/N=C/C(Br)=C/c1ccccc1	/	51*	107*	-15
Cc1cc(C)n2ncc(C(=O)NCc3ccc(Cl)cc3)c2n1	0	-2	0	12
Cc1cc(N2CCN(C)CC2)nc2ccc(NC(=O)CCC(=O)N3CCN(c4ccc([N+](=O)[O-])cc4)CC3)cc12	-3	-21	9	-25
Cc1ccc(NC(=S)NC(=O)C2CCC2)cc1C	22	84*	113*	-18
FC(F)Oc1ccc(N=C2SCC3CCCCN23)cc1 (stereo unspecified)	26	75*	94*	0
CO[C@@H]1CN(C)C(=O)c2cc(NS(=O)(=O)c3cccc(F)c3)ccc2OC[C@H](C)NC[C@@H]1C	/	6	/	12

Screens (PubChem)
